Data as given in PubChem BioAssay (NCI).
The panel holds about 83,000 compounds, 20% with a hit somewhere; the sample as a whole holds those more often.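 Step 1: grow cells in 96-well plates. Step 2: add test compound at a single concentration. Step 3: incubate 48 h. Step 4: record percent growth.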 Unmarked numbers belong to inactive results. Calls of active or inactive are those of the source. How the source made its calls: active means growth percent below 10; inactive means the rest.

tested on: TK-10 renal; assay: NCI-60 one-dose screen, 48 h (100 = growth as untreated, 0 = no growth, -100 = all killed); settings: 10 µM unless noted

Going from `O=C(Nc1ccc(Cl)cc1)Nc1ccc(Cl)c(Cl)c1` to `Clc1ccc(C2CC(c3cccc(Nc4ccncc4)c3)=NN2c2ccc(Cl)cc2)cc1` (stereo unspecified), the growth rises from 12.5% to 50.5%.

Going from `CC(C)Cc1ccc(C(C)C(=O)NCc2ccc(Cn3c(=O)sn(-c4ccc(Cl)cc4)c3=O)cc2)cc1` (stereo unspecified) to `COc1ccc(C2CC(c3cccc(Nc4ccncc4)c3)=NN2c2ccc(Cl)cc2)cc1` (stereo unspecified), the growth falls from 74.2% to 59.1%.

Compared with `COc1ccc(/C=N/NC(=O)c2cccc3cc[nH]c23)cc1O`, `COc1ccc(C(O)c2cc3c(N)c(C(=O)Nc4ccc(Br)cc4)sc3nc2C)cc1` (stereo unspecified) is lower in growth: 47.1% for the first, 39.5% for the second.

Going from `COc1cc(NCC(O)CN(CC(C)C)C2CCCC2)c2ncccc2c1` (stereo unspecified) to `CCN(CC)CCCC(C)Nc1cc(-c2cccc(OC(F)(F)F)c2)nc2ccc(N3CCCC3)cc12` (stereo unspecified), the growth falls from 110% to 12.2%.

First: COc1cccc(CCC(=O)c2cc3c(N)c(C(=O)Nc4ccccc4)sc3nc2C)c1
Second: COc1ccccc1Nc1cc(O)c2c(=O)cc(-c3ccccc3)oc2c1
The growth of the first is higher: 70.9% for the first, 66.3% for the second.

Compared with `CN1CCN(CCCNc2nccc(-c3c(-c4ccc(F)c(O)c4)nc4sccn34)n2)S1(=O)=O`, `COc1cc(-c2nc3occn3c2-c2ccnc(NCCNS(=O)(=O)c3ccc(Cl)cc3)n2)ccc1F` is lower in growth: 133% for the first, 89% for the second.

First: C[C@@H]1CN(Cc2ccc(/C=C/c3n[nH]c4ccc5nc(-c6cn[nH]c6C(F)(F)F)c6c(c5c34)CCCC6)cc2)C[C@H](C)O1
Second: COc1ccncc1C#Cc1cncc(C(=O)Nc2ccc(CN3CCN(C)CC3)c(C(F)(F)F)c2)c1
The growth of the first is lower: 32.5% for the first, 50.6% for the second.

First: COc1ccc(-c2ncc(-c3ccccc3)[nH]2)cc1OC
Second: COc1cc2nc(-c3ccc(C#N)cc3)[nH]c(=O)c2cc1OC
The growth of the first is lower: 256% for the first, 271% for the second.

Going from `CCOC(=O)c1ccc(Nc2ccnc(SCC(=O)c3ccc(C#N)cc3)n2)cc1` to `COc1ccc(-c2nc(SCC(C)C)nc(N/N=C(/C)c3ccc(OC)c(OC)c3)c2C#N)cc1`, the growth rises from 90.4% to 101%.

First: CCCCCCCCCCCCCCCCCCOc1ccccc1N
Second: O=C(Nc1ccccc1)Oc1ccccc1-c1ccccc1
The growth of the first is higher: 103% for the first, 94.1% for the second.

Compared with `Clc1ccc(N2N=C(c3cccc(Nc4ccncc4)c3)CC2c2ccc(Br)cc2)cc1` (stereo unspecified), `Clc1ccc(N2N=C(c3cccc(Nc4ccncc4)c3)CC2c2ccccc2)cc1` (stereo unspecified) is higher in growth: 62.3% for the first, 106% for the second.

Compared with `Fc1ccc(C2CC(c3cccc(Nc4ccncc4)c3)=NN2c2ccccc2)cc1` (stereo unspecified), `Clc1cc(Cl)cc(N2N=C(c3cccc(Nc4ccncc4)c3)CC2c2ccc(Br)cc2)c1` (stereo unspecified) is lower in growth: 80.3% for the first, 71.4% for the second.

Compared with `COc1ccc2c(c1)OC1=C(C(=O)OC1)C2c1cc(OC)c(OC)c(OC)c1` (stereo unspecified), `COc1c(Cl)cc(Cl)c2ccc(C=C3C(=O)N(C)C(=O)N(C)C3=O)nc12` is higher in growth: 67.4% for the first, 102% for the second.

Compared with `CN1CCN(C(=O)[C@]2(C)CC[C@]3(C)CC[C@]4(C)C(=CC(=O)[C@@H]5[C@@]6(C)CCC(=O)NC(C)(C)[C@@H]6CC[C@]54C)[C@@H]3C2)CC1`, `CN1CCN(c2ccc(NC3=C(Cl)C(=O)c4ncccc4C3=O)cc2C#N)CC1` is lower in growth: 105% for the first, 85.4% for the second.

Going from `CC(=O)NCCCS(=O)(=O)O` to `CC1=NNC(=O)C1CCC(=O)N/N=C(\C)c1ccc2ccccc2c1` (stereo unspecified), the growth rises from 102% to 130%.

Going from `O=C1Nc2c(ccc(Cl)c2Cl)/C1=C/c1ccccn1` to `COc1ccc(NS(=O)(=O)c2ccc(C)cc2)c([N+](=O)[O-])c1`, the growth falls from 120% to 99.7%.

First: C[C@]12CCc3nc(Nc4cccc(O)c4)sc3C1=CC[C@@H]1[C@@H]2CC[C@]2(C)/C(=N\NC(N)=S)CC[C@@H]12
Second: O=c1[nH]c2c(s1)CCCC2CN1CCCCC1 (stereo unspecified)
The growth of the first is lower: 20.1% for the first, 93% for the second.

In the case of `Nc1nnc2cc(Cl)ccc2n1`, the growth is reported as 136%.

For `Cc1ccc(C2CC(c3cccc(Nc4ccncc4)c3)=NN2c2ccccc2)cc1` (stereo unspecified), the growth was -83.6% (active).
For `OC1(c2ccc(Cl)c(C(F)(F)F)c2)CCN(CCCC(c2ccc(F)cc2)c2ccc(F)cc2)CC1`, the growth was -50.7% (active).
With `Cn1c(COC(=O)NCCN2CCOCC2)nc2c(N3CCOCC3)nc(-c3ccccc3)nc21` the growth was -78.8% (active).

tested on: ACHN renal; assay: as above; settings: 10 µM unless noted

With `O=C(Nc1ccc(Cl)cc1)Nc1ccc(Cl)c(Cl)c1` the growth was -9.93% (active).
For `Clc1ccc(C2CC(c3cccc(Nc4ccncc4)c3)=NN2c2ccc(Cl)cc2)cc1` (stereo unspecified), the growth was -66.6% (active).
`Clc1ccc(N2N=C(c3cccc(Nc4ccncc4)c3)CC2c2ccc(Br)cc2)cc1` (stereo unspecified) was tested, and the growth was 2.34% (active).
In the case of `CN1CCN(c2ccc(NC3=C(Cl)C(=O)c4ncccc4C3=O)cc2C#N)CC1`, the growth is reported as -96.1% (active).
In the case of `Cc1ccc(C2CC(c3cccc(Nc4ccncc4)c3)=NN2c2ccccc2)cc1` (stereo unspecified), the growth is reported as -99.8% (active).
For `C[C@]12CCc3nc(Nc4cccc(O)c4)sc3C1=CC[C@@H]1[C@@H]2CC[C@]2(C)/C(=N\NC(N)=S)CC[C@@H]12`, the growth was -54.1% (active).
In the case of `CCN(CC)CCCC(C)Nc1cc(-c2cccc(OC(F)(F)F)c2)nc2ccc(N3CCCC3)cc12` (stereo unspecified), the growth is reported as -19.5% (active).
`OC1(c2ccc(Cl)c(C(F)(F)F)c2)CCN(CCCC(c2ccc(F)cc2)c2ccc(F)cc2)CC1` was tested, and the growth was -86.8% (active).
`Cn1c(COC(=O)NCCN2CCOCC2)nc2c(N3CCOCC3)nc(-c3ccccc3)nc21` was tested, and the growth was -100% (active).

Going from `CC(C)Cc1ccc(C(C)C(=O)NCc2ccc(Cn3c(=O)sn(-c4ccc(Cl)cc4)c3=O)cc2)cc1` (stereo unspecified) to `COc1ccc(C2CC(c3cccc(Nc4ccncc4)c3)=NN2c2ccc(Cl)cc2)cc1` (stereo unspecified), the growth falls from 56.5% to 46.7%.

First: COc1ccc(/C=N/NC(=O)c2cccc3cc[nH]c23)cc1O
Second: COc1ccc(C(O)c2cc3c(N)c(C(=O)Nc4ccc(Br)cc4)sc3nc2C)cc1 (stereo unspecified)
The growth of the first is higher: 57.9% for the first, 37.8% for the second.

First: COc1cc(NCC(O)CN(CC(C)C)C2CCCC2)c2ncccc2c1 (stereo unspecified)
Second: CC1=NNC(=O)C1CCC(=O)N/N=C(\C)c1ccc2ccccc2c1 (stereo unspecified)
The growth of the first is lower: 80.2% for the first, 111% for the second.

Going from `COc1cccc(CCC(=O)c2cc3c(N)c(C(=O)Nc4ccccc4)sc3nc2C)c1` to `COc1ccccc1Nc1cc(O)c2c(=O)cc(-c3ccccc3)oc2c1`, the growth falls from 56.3% to 50.8%.

First: CN1CCN(CCCNc2nccc(-c3c(-c4ccc(F)c(O)c4)nc4sccn34)n2)S1(=O)=O
Second: COc1cc(-c2nc3occn3c2-c2ccnc(NCCNS(=O)(=O)c3ccc(Cl)cc3)n2)ccc1F
The growth of the first is higher: 82.4% for the first, 77.7% for the second.

First: C[C@@H]1CN(Cc2ccc(/C=C/c3n[nH]c4ccc5nc(-c6cn[nH]c6C(F)(F)F)c6c(c5c34)CCCC6)cc2)C[C@H](C)O1
Second: COc1ccncc1C#Cc1cncc(C(=O)Nc2ccc(CN3CCN(C)CC3)c(C(F)(F)F)c2)c1
The growth of the first is lower: 10.8% for the first, 13.2% for the second.

Compared with `COc1ccc(-c2ncc(-c3ccccc3)[nH]2)cc1OC`, `COc1cc2nc(-c3ccc(C#N)cc3)[nH]c(=O)c2cc1OC` is higher in growth: 111% for the first, 118% for the second.

Compared with `CCOC(=O)c1ccc(Nc2ccnc(SCC(=O)c3ccc(C#N)cc3)n2)cc1`, `COc1ccc(-c2nc(SCC(C)C)nc(N/N=C(/C)c3ccc(OC)c(OC)c3)c2C#N)cc1` is higher in growth: 80% for the first, 90.5% for the second.

Compared with `CCCCCCCCCCCCCCCCCCOc1ccccc1N`, `O=C(Nc1ccccc1)Oc1ccccc1-c1ccccc1` is higher in growth: 97.8% for the first, 99.9% for the second.

First: Fc1ccc(C2CC(c3cccc(Nc4ccncc4)c3)=NN2c2ccccc2)cc1 (stereo unspecified)
Second: Clc1ccc(N2N=C(c3cccc(Nc4ccncc4)c3)CC2c2ccccc2)cc1 (stereo unspecified)
The growth of the first is lower: 75.3% for the first, 94.9% for the second.

First: COc1ccc2c(c1)OC1=C(C(=O)OC1)C2c1cc(OC)c(OC)c(OC)c1 (stereo unspecified)
Second: COc1c(Cl)cc(Cl)c2ccc(C=C3C(=O)N(C)C(=O)N(C)C3=O)nc12
The growth of the first is lower: 48.8% for the first, 106% for the second.

Compared with `Clc1cc(Cl)cc(N2N=C(c3cccc(Nc4ccncc4)c3)CC2c2ccc(Br)cc2)c1` (stereo unspecified), `O=C1Nc2c(ccc(Cl)c2Cl)/C1=C/c1ccccn1` is higher in growth: 46.3% for the first, 72.6% for the second.

Going from `CN1CCN(C(=O)[C@]2(C)CC[C@]3(C)CC[C@]4(C)C(=CC(=O)[C@@H]5[C@@]6(C)CCC(=O)NC(C)(C)[C@@H]6CC[C@]54C)[C@@H]3C2)CC1` to `O=c1[nH]c2c(s1)CCCC2CN1CCCCC1` (stereo unspecified), the growth falls from 108% to 97.6%.

First: CC(=O)NCCCS(=O)(=O)O
Second: COc1ccc(NS(=O)(=O)c2ccc(C)cc2)c([N+](=O)[O-])c1
The growth of the first is higher: 98.2% for the first, 95.4% for the second.

In the case of `Nc1nnc2cc(Cl)ccc2n1`, the growth is reported as 89.9%.
